Molecules are shown by their SMILES. In all, about 350,000 compounds went through this assay and about 450 (0.13%) were called active. The rule behind the calls is not given here. These entries were drawn from the full list. Entries with a potency or affinity are not part of this list.

By inhibition is commonly meant the share of the control response that was lost under treatment.

The assay is described as follows: inhibitors of VEEV TC-83 cytopathic effect, confirmation, Vero cells (AID 588727). The note with it: VEEV TC-83 cytopathic effect inhibition, at 20 µM; stronger effect = higher value unless noted.
Consider `C=C1CC2C(=O)N(Cc3cc(OC)ccc3OC)C(C(=O)OCC)(C(=O)OCC)C1N2C(=O)OC(C)(C)C` (stereo not drawn), for which the inhibition result is “inactive”.

In the case of `COc1ccc(/C=C2\CN(Cc3ccccc3)C/C(=C\c3ccc(OC)cc3OC)C2=O)c(OC)c1`, the inhibition is 6.18% (inactive).

For the compound `CCN1C/C(=C/c2ccc(OC)c(O)c2)C(=O)/C(=C/c2ccc(OC)c(O)c2)C1`, the inhibition result is “inactive”.

As for `Cc1cc(C)cc(-n2ncc3c2CCCC3NC(=O)CCCn2cncn2)c1` (stereo not drawn), the inhibition was 0.41% (inactive).

As to `COc1ccccc1C1CCCN1Cc1nc(-c2cc3c(cc2Cl)OCO3)oc1C` (stereo not drawn), the inhibition was 3.15% (inactive).

Take `CCOc1ccccc1-c1nc(CN2CCCC2c2nccs2)c(C)o1` (stereo not drawn): the inhibition was 8.27% (inactive).

For `COc1ccc(OC)c(S(=O)(=O)NCCS(=O)(=O)N2CCN(c3ccccc3)CC2)c1`, the inhibition was 0.7% (inactive).

Turning to `Cc1nc2ccccc2c(=O)n1NC(=O)/C=C/c1ccc(Br)cc1`, the inhibition entry is “inactive”.

Take `Cc1c(NC(=O)Nc2ccccc2)c(=O)n(-c2ccccc2)n1C`: the inhibition result is “inactive”.

For the compound `O=C(NC1CCCCC1)c1cc2ccccc2cc1O`, the inhibition entry was “inactive”.

As to `O=C(NNC(=O)c1ccc2ccccc2c1O)NC1CCCCC1`, the inhibition was 2.22% (inactive).

Consider `O=S(=O)(c1cccc2nsnc12)N1CCc2ccccc21`, for which the inhibition entry was “inactive”.

Regarding `Cc1nnc(N2CCCC(C(=O)NCc3cccc(F)c3)C2)c2nn(-c3ccccc3)c(C)c12` (stereo not drawn), the inhibition is 7.4% (inactive).

As to `Cc1ccc(CNc2nc(N)c([N+](=O)[O-])c(NCCO)n2)cc1`, the inhibition is 5.11% (inactive).

`O=c1c2sccc2nc(SCc2cc(=O)n3cc(Cl)ccc3n2)n1-c1ccc(F)cc1`: the inhibition is 6.28% [measured here: 10K pilot screen inhibition, stronger effect = higher value] and the call was inactive.

Consider `COCCNC(=O)c1cc2oc3ccccc3c2n1C`, for which the inhibition is 3.48% (inactive).

With `Cn1c(C(=O)NCc2cccs2)cc2c(=O)n(C)c3ccccc3c21`, the inhibition was 0.66% (inactive).

Regarding `Cc1ccc2c(c1)cc(C(=O)N[C@@H](Cc1ccccc1)C(=O)O)n2C`, the inhibition entry was “inactive”.

As to `Cc1c(C(=O)NCc2cccs2)oc2ccccc12`, the inhibition is 1.87% (inactive).

For the compound `Cc1ccc(CNC(=O)c2cc3c(=O)n(C)c4ccccc4c3n2C)cc1`, the inhibition was 0.2% (inactive).

For the compound `COc1cccc(CNC(=O)c2cc3oc4ccccc4c3n2C)c1OC`, the inhibition was 55% (inactive).

For `CCOc1ccccc1CNC(=O)c1cc2occc2n1C`, the inhibition was 3.56% (inactive).

For `Cn1c(C(=O)NCC2CCCO2)cc2oc3ccccc3c21` (stereo not drawn), the inhibition is 6.64% (inactive).

Turning to `CC(C)CCC(=O)N1CCC(N2CCC(C(=O)NCc3ccccn3)CC2)CC1`, the inhibition was 0.93% (inactive).

Turning to `CC(C)(C)n1nc2c(c1NC(=O)c1ccc(F)c(F)c1)CS(=O)(=O)C2`, the inhibition is 0.7% (inactive).

Turning to `O=C(C1CC(=O)N(c2ccc(F)cc2)C1)N1CCCCCC1` (stereo not drawn), the inhibition result was “inactive”.

Regarding `O=C1c2cccnc2C(=O)N1CO`, the inhibition is 0.3% (inactive).

For the compound `CC(C)(C)C1CCc2c(sc3c2C(=O)NC(c2ccco2)N3)C1` (stereo not drawn), the inhibition was 0.21% (inactive).

With `CCC(=O)Nc1cc(C(=O)O)ccc1Sc1ccccc1`, the inhibition was 0.44% (inactive).

Consider `Cn1cc(CCC(=O)NCc2cccc(Cl)c2)c2ccccc21`, for which the inhibition is 0.85% (inactive).

Consider `O=C(COC(=O)c1ccc(Cl)cc1[N+](=O)[O-])NCc1ccco1`, for which the inhibition is 0.06% (inactive).

For `Cc1ccc(S(=O)(=O)Nc2ccc(C(=O)NCCCn3ccnc3)cc2)cc1[N+](=O)[O-]`, the inhibition was 0.22% (inactive).

`COc1ccc(COC(=O)c2cccc(S(=O)(=O)N3CCN(C(C)=O)CC3)c2)cc1F`: the inhibition was 1.43% (inactive).

On to `CC(=O)OC1CCC2(C)C3CCC4(C)C(C(C)=O)CCC4C3CC3OC32C1` (stereo not drawn), for which the inhibition is 4.89% (inactive).

With `C[C@]12CCC3C(CC[C@@H]4C[C@@H](O)CC[C@]34C)C1CC[C@@H]2O` (stereo partly drawn), the inhibition was 1.93% (inactive).

As to `CC12CC[C@H]3[C@@H](CCC4(O)C[C@H](O)CCC34/C=N/NC(=O)Cc3ccccc3)C1(O)CCC2C1=CC(=O)OC1` (stereo partly drawn), the inhibition was 1.62% (inactive).

Turning to `C[C@]12CCC3C(CC[C@H]4C[C@H](O)CC[C@]34C)C1CC(=O)[C@@H]2O` (stereo partly drawn), the inhibition is 2.26% (inactive).

`CC(=O)OC1CC[C@]2(C#N)[C@H]3CC[C@]4(C)[C@H](C5C=CC(=O)O5)CCC4(O)C3CCC2(O)C1` (stereo partly drawn): the inhibition is 21.3% (inactive).

`CC12CC[C@H]3[C@@H](CCC4(O)C[C@H](O)CCC34/C=N/NC(=O)c3ccccc3F)C1(O)CCC2C1=CC(=O)OC1` (stereo partly drawn): the inhibition is 8.49% (inactive).

`CC(=O)OC1CC2(O)C3CCC4CC(O)CCC4(C)C3CCC2(C)C1C1=CC(=O)OC1` (stereo not drawn): the inhibition is 24.4% (inactive).

Regarding `CC(C)c1ccc(NC(=O)CN2C(=O)NC3(CCCC3)C2=O)cc1`, the inhibition result is “inactive”.

Regarding `CCOC(=O)C1CCCN(C(=O)c2cc3cc4ccc(OC)cc4nc3o2)C1` (stereo not drawn), the inhibition is 1.72% (inactive).

As for `Cc1ccc(N2C(=O)N3[C@H]4c5ccccc5OC[C@@H]4[C@@H](c4ccccc4)[C@@]3(C)C2=O)cc1`, the inhibition was 0.66% (inactive).

With `CN(CC(=O)Nc1cccc(F)c1)C(=O)CCc1nc2cc(S(=O)(=O)N3CCOCC3)ccc2n1C`, the inhibition is 0.55% (inactive).

`CC(C)Oc1ccc(CSc2nnc3n(C)c(=O)c4c5c(sc4n23)CCCC5)cc1`: the inhibition entry is “inactive”.

With `CCCCNC(=O)COC(=O)c1ccc(SC)cc1OC`, the inhibition is 2.58% (inactive).

Consider `CC(=O)Nc1ccc(S(=O)(=O)N2CCC(NC(=O)C(Cc3cccc(F)c3)NC(C)=O)CC2)cc1` (stereo not drawn), for which the inhibition is 0.28% (inactive).

On to `COc1ccc(C(=O)N/N=C/C23CC[C@@H](O)CC2(O)CC[C@@H]2[C@@H]3CCC3(C)C(C4=CC(=O)OC4)CCC23O)cc1` (stereo partly drawn), for which the inhibition was 42.5% (inactive).

For `CC(=O)O[C@@H]1CC[C@]2(C)C3CC[C@@]4(C)C(C[C@@H](O)[C@@H]4O)C3[C@@H](OC(C)=O)C[C@H]2C1` (stereo partly drawn), the inhibition is 0.36% (inactive).

`CC(=O)[C@@]1(O)CCC2C3CC[C@H]4C[C@@H](O)CC[C@]4(C)C3CC[C@@]21C` (stereo partly drawn): the inhibition was 6.31% (inactive).

In the case of `C[C@H]1CC[C@@H]2[C@@H](C)[C@H]3[C@H](C[C@H]4[C@@H]5CC=C6C[C@@H](O[C@@H]7O[C@H](CO)[C@H](O)[C@H](O[C@@H]8O[C@H](CO)[C@@H](O)[C@H](O)[C@H]8O)[C@H]7O[C@@H]7O[C@@H](C)[C@H](O)[C@@H](O)[C@H]7O)CC[C@]6(C)[C@H]5CC[C@]34C)N2C1`, the inhibition entry is “inactive”.

`C[C@]12CCC3C(CCC4=CC(O)CC[C@@]43/C=N/O)C1(O)CCC2C1=CC(=O)OC1` (stereo partly drawn): the inhibition is 27.9% (inactive).

As for `CC12CC[C@H]3[C@@H](CCC4(O)C[C@H](O)CCC34/C=N/NC(=O)c3ccc(O)cc3)C1(O)CCC2C1=CC(=O)OC1` (stereo partly drawn), the inhibition is 0.73% (inactive).

For `COc1cc(C(=O)N/N=C/C23CC[C@@H](O)CC2(O)CC[C@@H]2[C@@H]3CCC3(C)C(C4=CC(=O)OC4)CCC23O)ccc1O` (stereo partly drawn), the inhibition is 7% (inactive).

With `CCOc1ccc(N2CC(C(=O)Nc3cccc(C(=O)NC4CC4)c3)CC2=O)cc1` (stereo not drawn), the inhibition is 1.22% (inactive).

For `Cc1ccccc1OCC(=O)Nc1ccc(N2CCOCC2)cc1N1CCOCC1`, the inhibition was 6.68% (inactive).

`COc1ccc(C2(C)NC(=O)NC2=O)cc1OC` (stereo not drawn): the inhibition result is “inactive”.

Regarding `COc1ccc(OC(C)c2ccc(C#N)c(=O)[nH]2)cc1` (stereo not drawn), the inhibition was 1% (inactive).

`Cc1cc(=O)[nH]c(SCn2nnc3ccccc3c2=O)n1`: the inhibition is 0.62% (inactive).

Regarding `COc1ccc(S(=O)(=O)c2c(O)c3ccc(C(=O)Nc4ccccc4Cl)cc3[nH]c2=O)cc1`, the inhibition was 0.45% (inactive).

With `O=C1COc2ccc(C(=O)COC(=O)c3ccc(S(=O)(=O)C(F)F)cc3)cc2N1`, the inhibition is 3.01% (inactive).

On to `COc1cc(/C=N/NC2=NS(=O)(=O)c3ccccc32)cc(OC)c1OC`, for which the inhibition is 0.18% (inactive).

For the compound `CC12CC[C@H]3[C@@H](CCC4(O)C[C@H](O)CCC34/C=N/NC(=O)c3ccccc3Cl)C1(O)CCC2C1=CC(=O)OC1` (stereo partly drawn), the inhibition was 2.51% (inactive).

As to `C[C@]12CC[C@H]3[C@@H](CC[C@]4(O)C[C@@H](O)CC[C@]34C=O)[C@@]1(O)CC[C@@H]2C1=CC(=O)OC1`, the inhibition was 24.6% (inactive).

For the compound `Fc1ccc(-c2nnc(Cc3ccc(Cl)cc3)o2)cc1`, the inhibition entry is “inactive”.

For `Cc1ccc(OCCSc2nc(N)cc(N)n2)cc1`, the inhibition is 3.61% (inactive).

Turning to `O=C(c1ccc(F)cc1)c1ccc(-c2ccc(F)cc2)nc1`, the inhibition was 1.5% (inactive).

As for `Cc1cc(C)c2nc(N(CCCN(C)C)C(=O)c3ccc4c(c3)OCCO4)sc2c1`, the inhibition was 11.7% (inactive).

Consider `COc1ccc(Cl)c2sc(N(CCN(C)C)C(=O)c3ccc4c(c3)OCCO4)nc12`, for which the inhibition is 3.95% (inactive).

As for `CN(Cc1ccccc1)C(=O)CN(C)S(=O)(=O)c1ccc(F)cc1`, the inhibition is 0.12% (inactive).

`COc1ccc2cc(-c3cc(C(=O)OCC(=O)Nc4c(C)n(C)n(-c5ccccc5)c4=O)c4ccccc4n3)ccc2c1`: the inhibition result was “inactive”.

In the case of `Cc1c(NC(=O)COC(=O)c2cc(-c3cccc4ccccc34)nc3ccccc23)c(=O)n(-c2ccccc2)n1C`, the inhibition is 2.81% (inactive).

Take `CC(C)[C@H](NC(=O)C1CC(=O)N(c2ccc3c(c2)OCCO3)C1)C(=O)NC1CCCC1` (stereo partly drawn): the inhibition is 3.54% (inactive).

On to `O=C(CSc1nnc(-c2ccccc2Br)o1)N1CCOCC1`, for which the inhibition was 0.96% (inactive).

For `Cc1ccccc1N1C(=O)C(Cc2ccc(F)cc2)S/C1=C(\C#N)C(N)=O` (stereo not drawn), the inhibition was 0.67% (inactive).

Take `Cc1ccc(CC2SC(=O)NC2=O)cc1Cl` (stereo not drawn): the inhibition is 4.25% (inactive).

Take `Nc1ccc(CC2SC(=O)NC2=O)cc1` (stereo not drawn): the inhibition is 0.36% (inactive).

`O=C1NC(=O)C(Cc2cccc(Oc3ccccc3)c2)S1` (stereo not drawn): the inhibition was 0.8% (inactive).

`COc1ccc(/C=C(/NC(=O)c2ccccc2)C(=O)N2CCCC2)cc1`: the inhibition is 1.46% (inactive).

Regarding `CCN(Cc1ccccc1)C(=O)c1ccc(N(C)S(=O)(=O)c2ccc(C)cc2)cc1`, the inhibition is 10.1% (inactive).

For `CC(=O)NC1=NN(C(C)=O)C(c2ccc(C)cc2)S1` (stereo not drawn), the inhibition was 0.39% (inactive).

Consider `Cc1[nH]c2ccccc2c1/C=N/NC(=O)c1cccc(F)c1`, for which the inhibition is 4.66% (inactive).

Values taken from PubChem BioAssay AID588727 (Southern Research Specialized Biocontainment Screening …, 2011).
